# Source: PubChem
# Most compounds without a hit are left out; they make up all but 21% or so of the library.
# D3 antag = qHTS of D3 Dopamine Receptor Antagonist: qHTS. D(3) dopamine receptor (Homo sapiens), P35462. D3R cells, DiscoveRx beta-arrestin luminescence, antagonist mode; stronger effect = lower value. max response, negative = inhibition, %. actives 2.5% (n = 360,000). AID 652054, 2013; in the data active means max response below about -50%; inconclusive means no clear call, values can overlap the other calls
# Target sequence (P35462 whole entry, looked up): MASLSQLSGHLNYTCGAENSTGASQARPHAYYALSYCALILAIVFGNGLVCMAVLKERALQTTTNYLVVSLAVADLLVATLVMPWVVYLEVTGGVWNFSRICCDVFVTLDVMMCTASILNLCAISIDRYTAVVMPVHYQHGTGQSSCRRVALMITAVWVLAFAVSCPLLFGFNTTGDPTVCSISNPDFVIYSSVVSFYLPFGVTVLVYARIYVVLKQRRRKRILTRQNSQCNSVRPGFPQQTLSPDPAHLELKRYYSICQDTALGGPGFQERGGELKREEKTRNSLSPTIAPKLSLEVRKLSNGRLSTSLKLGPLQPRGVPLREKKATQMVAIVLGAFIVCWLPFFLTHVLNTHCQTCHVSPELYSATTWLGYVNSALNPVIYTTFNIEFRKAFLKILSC
#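 Cells expressing the human receptor were seeded at 1500 cells/well, incubated overnight at 37 degrees C in 5% CO2, then exposed to library compounds with dopamine controls for 90 minutes at 37 degrees C before luminescent detection.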
# IL-1B inflam inh = qHTS for Inhibitors of Inflammasome Signaling: IL-1-beta AlphaLISA Primary Screen | THP-1 LPS/ATP IL-1B secretion, AlphaLISA, 16 h; stronger effect = lower value | activity change, % at 57.5 µM | actives 4.7% (n = 360,000); in the data active means activity change below about -50%; inconclusive means mostly about -30% to -49%
#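 THP-1 cells pretreated 1 hr with compounds (up to 57.5 uM final), then stimulated with LPS (250 ng/mL final) plus ATP (1.25 mM final); secreted IL-1B measured by AlphaLISA after 16 hr, decreased signal indicating inhibition.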
# ClpP mod = qHTS Assay for Activators of ClpP | ATP-dependent Clp protease proteolytic subunit (Bacillus subtilis (strain 168)), P80244 | purified B. subtilis ClpP, FRET peptide cleavage, 20 min | Potency, µM (series often up to 57.5 µM) | actives 1.9% (n = 340,000) | AID 651965, 2013; active means well fitted falling curve with a large enough effect; inconclusive means small, poorly fitted or top-dose-only effect; inactive means no such curve, though single readings can be large or run the other way; further: the source files actives as falling curves though it sought activators and does not explain the sign; nearly all actives have a fitted effect of over 65% in size
# Target sequence (P80244 whole entry, looked up): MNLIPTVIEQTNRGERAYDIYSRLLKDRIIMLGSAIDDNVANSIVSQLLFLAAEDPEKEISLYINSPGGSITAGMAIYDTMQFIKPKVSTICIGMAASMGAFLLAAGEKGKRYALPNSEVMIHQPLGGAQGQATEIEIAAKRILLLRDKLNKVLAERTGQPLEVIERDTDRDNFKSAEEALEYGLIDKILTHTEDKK
#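 Buffer: 100 mM Tris/HCl pH8, 100 mM KCl, 0.05% low protease BSA, 2.5% glycerol, 0.01% Tween-20. ClpP 10 microg/mL final; 20 min RT; delta FRET normalized to ADEP and DMSO controls.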
# DT40 TDP1 CPT = qHTS for Inhibitors of human tyrosyl-DNA phosphodiesterase 1 (TDP1): qHTS in cells in presence of CPT. chicken DT40 Tdp1-/-;hTDP1 cells + 20 nM CPT, ATP luminescence, 48 h. Potency, µM (titrated, usually from 46.2 µM), usual class: inhibitors. actives 12% (n = 420,000). AID 686979, 2013; further: nearly all actives have a fitted effect of over 55% in size
#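 Chicken DT40 Tdp1-/- cells stably complemented with human TDP1 were seeded at 400 cells/well in medium containing 20 nM camptothecin, exposed to pin-transferred compounds, and grown at 37 °C for at least 48 hr. Viability was read as ATP luminescence.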
# DT40 TDP1 no CPT = qHTS for Inhibitors of human tyrosyl-DNA phosphodiesterase 1 (TDP1): qHTS in cells in absence of CPT; Potency, µM (top dose mostly 46.2 µM), most hits filed as inhibitors; DT40 Tdp1-/- hTDP1 cells, no CPT, ATP luminescence, 48 h; actives 15% (n = 420,000); AID 686978, 2013; further: nearly all actives have a fitted effect of over 55% in size
#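 Compound effects on proliferation are scored in DT40 Tdp1-/-;hTDP1 cells in the absence of CPT. ATP levels (CellTiter-Glo luminescence) are recorded after a ≥48 hr, 37 °C incubation.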
# D3 ag = qHTS of D3 Dopamine Receptor Agonist: qHTS; D(3) dopamine receptor (Homo sapiens), P35462; D3R DiscoveRx beta-arrestin cells, luminescence, 90 min; max activation, %; actives 0.58% (n = 410,000); in the data active means max activation above about 30%
#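 Agonist-mode cell screen: cells plated at 1500/well and incubated overnight at 37 °C, then exposed to library compounds for 90 min at 37 °C. Detection reagent was added for 30–60 min at room temperature, and luminescence was read.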
# Numbers stand for hits; n = inactive; u = inconclusive; x = not tested or not shown; [ ] = remark or other dose. Unless noted, the call rests on the fitted dose curve; in most records, active means well fitted inhibition curve with a large enough effect; inconclusive means small, poorly fitted or top-dose-only effect; inactive means flat fitted curve, though single readings scatter.
SMILES,D3 antag,IL-1B inflam inh,ClpP mod,DT40 TDP1 CPT,DT40 TDP1 no CPT,D3 ag
COC(=O)c1ccc(-c2ccc(/C=N/NC(=O)Cc3nnc(N)s3)o2)cc1,n,-86,x,n,u,n
CCOC(=O)C1CCN(Cc2ccc(F)cc2F)CC1,u,n,n,n,n,n
FC(F)Oc1ccc(-c2csc(Cc3nnc4n3CCCCC4)n2)cc1,n,n,n,u,u,n
COc1ccc(CCNC(=O)c2cc3n(n2)CCCN(Cc2ccc(C)cc2)C3=O)cc1OC,x,x,n,u,21µM,n
O=C(/C=C/c1ccco1)N(c1ccccn1)c1ccccn1,n,n,x,n,n,n
CC(C)NC(=O)Nc1ccc2c(c1)C(=O)N([C@H](C)CO)C[C@H](C)[C@@H](CN(C)S(=O)(=O)c1ccccc1)OCCCC[C@@H](C)O2,n,n,n,n,n,n
CCOc1ccc(NC(=O)CCNS(=O)(=O)c2ccc3c(c2)CCCC(=O)N3)cc1,x,x,n,x,x,n
C=CCNC(=O)c1ccc2nc(-c3ccccc3)c(-c3ccccc3)nc2c1,n,n,20µM,u,u,n
Cc1onc(-c2c(Cl)cccc2Cl)c1-c1nc2cc(Cl)ccc2c(=O)o1,n,n,n,n,n,n
COC(C/C=C/C(=O)[C@H](C)OCc1ccccc1)OC,u,n,n,5.2µM,7.3µM,n
CC(C)c1ccc(CC(=O)N2CCC2(C)C(=O)Nc2cccc(C#N)c2)cc1 (centres undefined),n,n,n,u,16µM,n
CN1OC[C@@H]2CN(Cc3ccccc3)[C@H](c3cccc(Oc4ccccc4)c3)C[C@@H]21,n,n,n,26µM,23µM,n
COc1cn(CC(=O)Nc2cc(C)cc(C)c2)c(CN2CCCCC2)cc1=O,x,x,n,n,n,n
O=S(=O)(Nc1cccc(-c2ccc(N3CCOCC3)nn2)c1)c1ccc(F)cc1F,x,x,n,n,n,n
CCn1c(C)c2c(C)nnc(C)c2c1C,n,n,n,n,n,n
COc1ccc(-n2c(-c3ccc(C)cc3)cc3c2CC(C)(C)CC3=O)c(OC)c1,x,x,u,14.6µM,u,n
O=C(CN1CCN(c2ncccn2)CC1)Nc1ccccc1-n1cccc1,n,n,n,u,13µM,n
Cc1cc(C(=O)Nc2cccc(-c3nc(CNC(=O)c4ccc[n+]([O-])c4)c(C)o3)c2)c(C)o1,x,x,x,n[9.04 µM],u,x
COc1cc(NC(=O)c2ccccc2)c(OC)cc1NC(=O)CN1CCOCC1,n,u,n,n,u,n
COC(=O)CC1Oc2ccc(Cl)cc2-n2cc(-c3ccc(C)cc3)nc21 (centres undefined),x,x,n,9.2µM,6.5µM,n
Cc1cccc(N2CCN(S(=O)(=O)c3c(C(=O)N4CCCCC4)c(C)n(C)c3C)CC2)c1C,n,n,n,u,u,n
CC(CC(=O)Nc1cccnc1)c1ccccc1 (centres undefined),n,n,n,n,n,42
O=C(CNC(=O)c1ccccc1F)OCC(=O)c1ccc(Cl)s1,n,n,n,n,n,n
S=C(NCc1ccccc1)N1CCN(Cc2ccc3c(c2)OCO3)CC1,n,n,x,n,u,n
COC(=O)C1CCN(C(=O)Cn2nnc(-c3cccc(F)c3)n2)CC1,n,n,x,n,n,n
SMILES,D3 antag,IL-1B inflam inh,ClpP mod,DT40 TDP1 CPT,DT40 TDP1 no CPT,D3 ag
CN(C)/C=C(\C#N)C(=O)N/N=C(\CC(=O)C(F)(F)F)c1ccco1,n,n,x,n,n,n
Cc1ccc(C)c(S(=O)(=O)Nc2ccc(O)cc2)c1,n,n,n,u,u,n
O=C(Cn1nc(-c2ccccc2)ccc1=O)N1CCCCC1,n,n,x,n,n,n
O=C1C(=O)c2ccc(-c3ccccc3)cc2-c2ccccc21,u,-57,n,0.92µM,2.6µM,n
CCCCC(=O)N(C)c1c(CC)nc2c(OCCOC)cccn12,n,n,n,n,n,n
Cc1onc(-c2ccccc2Cl)c1C(=O)NC(=S)Nc1ccccc1C(N)=O,n,n,n,25.9µM,u,n
Cc1nonc1NC(=O)CSc1nc(C23CC4CC(CC(C4)C2)C3)nc2ccccc12,n,-89.9,n,u,u,n
CC(=O)Nc1ccccc1NC(=O)C/C(C)=N/NC(=O)Cc1cccc2ccccc12,n,n,x,u,u,n
O=C(Nc1sc2c(c1CN1CCOCC1)CCC2)c1ccc(F)cc1,n,n,n,u,u,n
Cc1c(CN(C)CCc2ccccc2)c(=O)n(-c2ccccc2)n1C,-76.8,n,n,n,n,n
CC(C)c1ccccc1OCCCCN1CCCCC1,-103,n,n,u,u,n
COC(=O)[C@]12CCCCC=C1N(CCC1=CCCCC1)C(=O)[C@H](CC(=O)N1CCC(c3ccccc3)CC1)C2,n,n,n,u,16µM,n
O=C(Nc1ccc2c(c1)OCO2)C1CCN(S(=O)(=O)c2cccs2)CC1,n,n,n,n,n,n
O=C(OCC(=O)N1CCCC1)c1cc(Cl)ccc1[N+](=O)[O-],n,n,x,n,n,n
COc1ccc(C(C(=O)NC2CCCCC2)N(Cc2ccco2)C(=O)c2snc(C(N)=O)c2N)cc1 (centres undefined),n,-68.4,n,u,u,n
Cc1ccc(CN=C(Nc2ccccc2)NC2CCCCC2)cc1,n,-87,x,21µM,21µM,n
CCCNc1ccc(S(=O)(=O)N(C(C)C)C(C)C)cn1,-74.9,n,n,n,u,n
CC(=O)c1ccc([N+](=O)[O-])c(CS(=O)(=O)c2ccccc2)c1,n,n,n,n,n,n
CCCCN(C(=O)c1ccc(S(=O)(=O)N(CC)CC)cc1)c1c(N)n(CCC)c(=O)[nH]c1=O,n,n,n,n,n,n
CCCN(CCC)c1nc2ccccc2nc1C(C#N)C(=O)OCCOC (centres undefined),n,-62,n,u,23µM,n
Cc1ccccc1OCc1nnc(SCc2cc(=O)c3cccc(F)c3[nH]2)n1C,x,x,n,u,u,n
COc1ccc(-c2nc3ccc(Cl)cn3c2Cc2cccc(F)c2)cc1OC,n,n,n,23µM,21µM,n
CCN(CC(=O)Nc1ccc(NC(C)=O)cc1)C(=O)c1cc(CN2C(=O)c3ccccc3C2=O)ccc1OC,n,n,n,n,n,n
O=C([C@@H]1CCCN1C(=O)c1cccs1)N1CCN(S(=O)(=O)c2cccc(F)c2)CC1,n,n,n,n,n,n
